Experiments:
Experiment in all cases: log2 ratio of Biotin-Ahx-Ub-VS probe labelling (fragment/DMSO); higher = less target engagement (more negative = stronger competition), active = hit call of the paper (q ≤ 0.05, log2 ratio ≤ -1)
Conditions in all cases: compound concentration: 200 uM; treatment time: 3 h
USP19 = molecular target: T1, USP19 (UniProt O94966)
T1 sequence (whole entry): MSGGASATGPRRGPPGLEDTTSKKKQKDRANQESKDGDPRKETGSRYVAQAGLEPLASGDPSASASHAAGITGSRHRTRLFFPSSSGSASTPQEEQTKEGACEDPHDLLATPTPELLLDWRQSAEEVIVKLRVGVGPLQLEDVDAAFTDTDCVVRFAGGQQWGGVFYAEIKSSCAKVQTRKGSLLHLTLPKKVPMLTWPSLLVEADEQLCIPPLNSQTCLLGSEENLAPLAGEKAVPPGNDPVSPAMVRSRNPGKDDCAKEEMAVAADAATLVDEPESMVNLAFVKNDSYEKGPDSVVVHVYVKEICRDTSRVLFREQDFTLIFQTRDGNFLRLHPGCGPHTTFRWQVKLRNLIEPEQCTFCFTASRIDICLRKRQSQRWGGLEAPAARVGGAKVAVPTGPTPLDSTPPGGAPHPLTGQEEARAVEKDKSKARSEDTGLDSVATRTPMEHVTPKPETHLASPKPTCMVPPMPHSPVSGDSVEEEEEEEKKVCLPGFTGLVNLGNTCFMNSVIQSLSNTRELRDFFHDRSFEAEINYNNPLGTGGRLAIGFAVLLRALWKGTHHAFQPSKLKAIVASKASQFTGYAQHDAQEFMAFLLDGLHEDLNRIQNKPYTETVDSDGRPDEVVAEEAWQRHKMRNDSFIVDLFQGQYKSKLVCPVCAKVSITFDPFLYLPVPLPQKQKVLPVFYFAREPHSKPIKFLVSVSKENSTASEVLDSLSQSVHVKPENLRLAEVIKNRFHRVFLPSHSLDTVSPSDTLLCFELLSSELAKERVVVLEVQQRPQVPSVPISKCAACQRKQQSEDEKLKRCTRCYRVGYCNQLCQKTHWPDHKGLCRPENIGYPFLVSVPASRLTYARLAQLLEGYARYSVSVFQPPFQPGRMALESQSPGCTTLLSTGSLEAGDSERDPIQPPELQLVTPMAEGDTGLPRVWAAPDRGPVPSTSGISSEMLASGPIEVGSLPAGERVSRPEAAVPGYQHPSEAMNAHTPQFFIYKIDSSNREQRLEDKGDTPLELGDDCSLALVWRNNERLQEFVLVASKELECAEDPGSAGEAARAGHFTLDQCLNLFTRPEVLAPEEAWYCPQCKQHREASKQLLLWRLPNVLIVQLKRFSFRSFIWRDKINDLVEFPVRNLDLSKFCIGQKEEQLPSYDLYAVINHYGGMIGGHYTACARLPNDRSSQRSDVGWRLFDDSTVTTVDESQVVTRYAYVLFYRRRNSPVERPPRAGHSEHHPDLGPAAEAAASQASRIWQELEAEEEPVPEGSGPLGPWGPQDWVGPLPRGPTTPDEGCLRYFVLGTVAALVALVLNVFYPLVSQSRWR
In short: (§1)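 HEK293T lysate (495 µg per sample, in Tris/CHAPS/IGEPAL buffer with protease inhibitors) was exposed in triplicate for 3 h to fragment at 200 µM or to vehicle, then to Biotin-Ahx-Ub-VS at 0.5 µM final for 1 h. Labelled DUBs were enriched on NeutrAvidin, digested with LysC and trypsin, and analysed by diaPASEF LC-MS/MS. Spectronaut label-free quantities were normalised to the global median, and values are average log2 ratios of fragment over vehicle from an unpaired t-test. Only proteins with ≥2 unique peptides were used.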

USP22 = molecular target: T2, USP22 (UniProt Q9UPT9)
T2 sequence (whole entry): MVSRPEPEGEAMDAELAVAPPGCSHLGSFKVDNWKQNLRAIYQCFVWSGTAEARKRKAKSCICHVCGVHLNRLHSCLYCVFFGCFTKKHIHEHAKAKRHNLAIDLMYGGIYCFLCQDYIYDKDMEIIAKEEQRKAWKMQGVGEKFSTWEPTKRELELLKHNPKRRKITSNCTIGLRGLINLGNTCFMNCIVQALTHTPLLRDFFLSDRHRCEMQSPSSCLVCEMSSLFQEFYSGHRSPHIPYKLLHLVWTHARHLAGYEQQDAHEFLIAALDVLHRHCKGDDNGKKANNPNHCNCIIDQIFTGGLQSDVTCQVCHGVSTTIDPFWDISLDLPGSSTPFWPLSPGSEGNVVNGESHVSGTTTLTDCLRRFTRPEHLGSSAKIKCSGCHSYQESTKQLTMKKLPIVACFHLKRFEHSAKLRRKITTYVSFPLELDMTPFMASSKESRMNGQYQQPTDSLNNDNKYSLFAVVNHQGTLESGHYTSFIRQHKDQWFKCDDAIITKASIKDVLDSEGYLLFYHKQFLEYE
In short: as §1

USP24 = USP24 (UniProt Q9UPU5)
USP24, sequence (Q9UPU5 whole entry): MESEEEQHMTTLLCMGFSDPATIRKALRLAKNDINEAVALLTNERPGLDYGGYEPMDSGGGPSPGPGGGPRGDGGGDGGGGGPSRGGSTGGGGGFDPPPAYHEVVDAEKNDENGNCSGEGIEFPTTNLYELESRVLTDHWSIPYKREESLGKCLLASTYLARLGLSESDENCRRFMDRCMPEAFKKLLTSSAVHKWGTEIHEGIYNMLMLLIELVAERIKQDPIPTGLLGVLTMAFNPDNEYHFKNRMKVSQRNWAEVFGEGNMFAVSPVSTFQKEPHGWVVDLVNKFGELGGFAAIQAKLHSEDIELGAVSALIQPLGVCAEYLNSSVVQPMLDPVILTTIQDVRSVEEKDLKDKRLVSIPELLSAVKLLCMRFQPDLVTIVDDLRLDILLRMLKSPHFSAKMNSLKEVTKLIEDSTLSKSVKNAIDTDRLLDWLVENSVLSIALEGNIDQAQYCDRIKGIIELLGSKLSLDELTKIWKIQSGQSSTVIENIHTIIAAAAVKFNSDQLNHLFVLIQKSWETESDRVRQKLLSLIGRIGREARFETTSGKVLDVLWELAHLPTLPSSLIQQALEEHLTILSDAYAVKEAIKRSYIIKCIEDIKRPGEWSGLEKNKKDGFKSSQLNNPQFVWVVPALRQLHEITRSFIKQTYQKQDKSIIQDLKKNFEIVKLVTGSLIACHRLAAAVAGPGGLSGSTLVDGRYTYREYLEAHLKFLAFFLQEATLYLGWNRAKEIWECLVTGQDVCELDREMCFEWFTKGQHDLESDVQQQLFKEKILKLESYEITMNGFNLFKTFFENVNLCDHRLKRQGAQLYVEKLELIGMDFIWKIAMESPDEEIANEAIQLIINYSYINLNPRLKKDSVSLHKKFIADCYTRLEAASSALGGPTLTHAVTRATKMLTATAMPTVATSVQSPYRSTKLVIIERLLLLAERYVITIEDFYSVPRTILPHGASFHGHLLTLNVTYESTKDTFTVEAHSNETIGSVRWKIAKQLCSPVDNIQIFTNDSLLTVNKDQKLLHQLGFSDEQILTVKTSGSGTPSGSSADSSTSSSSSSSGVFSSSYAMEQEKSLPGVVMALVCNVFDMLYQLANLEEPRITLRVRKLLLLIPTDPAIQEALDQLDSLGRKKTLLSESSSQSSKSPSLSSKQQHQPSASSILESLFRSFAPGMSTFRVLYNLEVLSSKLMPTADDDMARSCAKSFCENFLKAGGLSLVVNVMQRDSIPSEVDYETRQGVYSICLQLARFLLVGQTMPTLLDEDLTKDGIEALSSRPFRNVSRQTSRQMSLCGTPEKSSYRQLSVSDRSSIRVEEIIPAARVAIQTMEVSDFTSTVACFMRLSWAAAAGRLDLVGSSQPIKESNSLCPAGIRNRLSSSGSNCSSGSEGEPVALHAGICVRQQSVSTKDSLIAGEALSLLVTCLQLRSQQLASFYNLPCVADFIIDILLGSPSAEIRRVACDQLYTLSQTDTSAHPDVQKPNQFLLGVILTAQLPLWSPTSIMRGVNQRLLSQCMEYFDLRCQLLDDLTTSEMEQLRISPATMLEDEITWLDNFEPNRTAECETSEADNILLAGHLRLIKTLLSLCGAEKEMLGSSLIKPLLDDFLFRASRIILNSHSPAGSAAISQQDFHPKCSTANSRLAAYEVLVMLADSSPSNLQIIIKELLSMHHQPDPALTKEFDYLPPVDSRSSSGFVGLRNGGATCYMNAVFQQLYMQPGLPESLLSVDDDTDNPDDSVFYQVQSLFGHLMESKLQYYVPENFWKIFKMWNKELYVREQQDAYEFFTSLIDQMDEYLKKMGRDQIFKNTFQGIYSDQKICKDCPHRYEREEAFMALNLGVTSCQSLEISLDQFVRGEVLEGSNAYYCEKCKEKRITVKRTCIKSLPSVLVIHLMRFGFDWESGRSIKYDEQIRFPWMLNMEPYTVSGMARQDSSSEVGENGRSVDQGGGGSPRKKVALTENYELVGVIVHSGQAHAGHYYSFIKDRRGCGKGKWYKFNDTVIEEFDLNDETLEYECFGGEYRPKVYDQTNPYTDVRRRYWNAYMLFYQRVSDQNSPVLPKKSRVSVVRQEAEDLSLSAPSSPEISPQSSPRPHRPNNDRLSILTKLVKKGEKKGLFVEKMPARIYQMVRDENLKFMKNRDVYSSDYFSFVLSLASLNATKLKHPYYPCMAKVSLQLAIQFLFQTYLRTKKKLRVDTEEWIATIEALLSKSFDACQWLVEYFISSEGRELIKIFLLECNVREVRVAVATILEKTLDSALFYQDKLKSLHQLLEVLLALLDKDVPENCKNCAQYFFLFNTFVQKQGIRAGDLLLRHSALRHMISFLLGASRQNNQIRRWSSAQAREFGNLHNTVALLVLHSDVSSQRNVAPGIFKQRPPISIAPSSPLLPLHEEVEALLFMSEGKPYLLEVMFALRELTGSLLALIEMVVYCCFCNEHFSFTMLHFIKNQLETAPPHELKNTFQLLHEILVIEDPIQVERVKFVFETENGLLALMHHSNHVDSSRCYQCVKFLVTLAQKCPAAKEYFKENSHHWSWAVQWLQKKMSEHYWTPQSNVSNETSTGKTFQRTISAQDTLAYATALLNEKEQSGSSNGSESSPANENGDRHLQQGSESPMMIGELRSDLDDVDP
In short: as §1

USP25 = molecular target: T3, USP25 (UniProt Q9UHP3)
T3 sequence (whole entry): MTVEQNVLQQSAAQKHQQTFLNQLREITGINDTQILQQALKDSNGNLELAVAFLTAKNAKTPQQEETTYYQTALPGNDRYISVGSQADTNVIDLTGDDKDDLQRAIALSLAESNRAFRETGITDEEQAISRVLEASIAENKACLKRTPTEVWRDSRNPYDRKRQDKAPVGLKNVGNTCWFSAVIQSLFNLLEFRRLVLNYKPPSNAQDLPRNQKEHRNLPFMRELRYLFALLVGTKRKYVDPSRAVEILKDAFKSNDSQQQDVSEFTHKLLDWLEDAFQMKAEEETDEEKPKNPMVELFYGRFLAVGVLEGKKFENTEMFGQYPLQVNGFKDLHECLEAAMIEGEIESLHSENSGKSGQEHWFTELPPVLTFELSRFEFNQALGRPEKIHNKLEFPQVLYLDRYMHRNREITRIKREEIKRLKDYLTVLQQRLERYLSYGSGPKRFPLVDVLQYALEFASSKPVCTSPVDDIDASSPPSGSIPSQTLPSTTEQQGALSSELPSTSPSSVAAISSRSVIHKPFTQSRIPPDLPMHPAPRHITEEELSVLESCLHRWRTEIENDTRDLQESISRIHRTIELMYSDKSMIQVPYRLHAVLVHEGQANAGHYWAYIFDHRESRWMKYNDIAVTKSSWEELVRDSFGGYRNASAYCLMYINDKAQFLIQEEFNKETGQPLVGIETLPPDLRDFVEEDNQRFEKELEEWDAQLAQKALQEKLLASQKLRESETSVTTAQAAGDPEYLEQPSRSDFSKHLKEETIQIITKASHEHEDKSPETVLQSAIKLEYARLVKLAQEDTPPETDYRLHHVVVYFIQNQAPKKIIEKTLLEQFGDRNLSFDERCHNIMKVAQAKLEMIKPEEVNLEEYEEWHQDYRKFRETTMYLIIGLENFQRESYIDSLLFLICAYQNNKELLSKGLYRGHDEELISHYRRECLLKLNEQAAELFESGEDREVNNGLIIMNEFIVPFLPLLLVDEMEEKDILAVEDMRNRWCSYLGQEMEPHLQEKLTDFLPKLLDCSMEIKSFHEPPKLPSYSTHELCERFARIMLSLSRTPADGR
In short: as §1

USP28 = molecular target: T4, USP28 (UniProt Q96RU2)
T4 sequence (whole entry): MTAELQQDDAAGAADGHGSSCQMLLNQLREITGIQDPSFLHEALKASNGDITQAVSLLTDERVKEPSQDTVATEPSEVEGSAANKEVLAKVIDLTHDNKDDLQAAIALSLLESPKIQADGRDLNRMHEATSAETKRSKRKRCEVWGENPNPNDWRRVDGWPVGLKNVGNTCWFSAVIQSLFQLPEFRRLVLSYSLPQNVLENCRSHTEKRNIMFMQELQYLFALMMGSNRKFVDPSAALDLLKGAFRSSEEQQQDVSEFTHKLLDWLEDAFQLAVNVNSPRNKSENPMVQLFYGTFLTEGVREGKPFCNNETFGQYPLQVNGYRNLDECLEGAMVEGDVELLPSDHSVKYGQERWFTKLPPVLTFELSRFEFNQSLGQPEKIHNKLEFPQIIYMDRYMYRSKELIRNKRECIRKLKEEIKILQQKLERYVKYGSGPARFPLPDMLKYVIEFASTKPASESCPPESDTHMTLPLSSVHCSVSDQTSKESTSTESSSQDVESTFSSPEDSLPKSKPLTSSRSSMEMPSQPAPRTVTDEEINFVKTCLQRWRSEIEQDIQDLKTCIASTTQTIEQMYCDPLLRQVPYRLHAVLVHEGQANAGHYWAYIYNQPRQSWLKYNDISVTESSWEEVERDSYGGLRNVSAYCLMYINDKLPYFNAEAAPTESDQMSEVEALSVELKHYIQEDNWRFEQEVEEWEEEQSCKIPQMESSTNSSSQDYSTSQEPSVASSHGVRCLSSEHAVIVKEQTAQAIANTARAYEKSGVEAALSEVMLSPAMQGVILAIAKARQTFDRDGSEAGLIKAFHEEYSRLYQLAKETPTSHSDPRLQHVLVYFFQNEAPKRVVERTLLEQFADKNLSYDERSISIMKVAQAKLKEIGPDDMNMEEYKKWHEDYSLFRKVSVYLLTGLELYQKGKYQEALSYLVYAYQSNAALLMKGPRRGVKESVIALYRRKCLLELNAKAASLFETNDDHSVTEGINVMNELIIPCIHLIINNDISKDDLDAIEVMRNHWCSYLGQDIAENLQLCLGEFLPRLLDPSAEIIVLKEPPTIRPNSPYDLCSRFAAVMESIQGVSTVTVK
In short: as §1

Measured: log2 ratio of Biotin-Ahx-Ub-VS probe labelling

O=C(CCl)NC1CCC2(CC1)OCCO2
inactive: USP19 -0.189 | USP22 -0.165 | USP24 -0.301 | USP25 -0.49 | USP28 -0.665

Reference: the supplement of paper PMC11732987, “Enantioselective OTUD7B fragment discovery through chemoproteomics screening and high-throughput optimisation” (Communications Chemistry, 2025)
